Reference: ChEMBL document CHEMBL2218924, “A broad activity screen in support of a chemogenomic map for kinase signalling research and drug discovery” (Biochem J, 2013)

Assays:
[1] = target: T1, Serine/threonine-protein kinase TBK1 (Homo sapiens) (UniProt Q9UHD2); conditions: at 10 µM
T1 sequence (whole entry): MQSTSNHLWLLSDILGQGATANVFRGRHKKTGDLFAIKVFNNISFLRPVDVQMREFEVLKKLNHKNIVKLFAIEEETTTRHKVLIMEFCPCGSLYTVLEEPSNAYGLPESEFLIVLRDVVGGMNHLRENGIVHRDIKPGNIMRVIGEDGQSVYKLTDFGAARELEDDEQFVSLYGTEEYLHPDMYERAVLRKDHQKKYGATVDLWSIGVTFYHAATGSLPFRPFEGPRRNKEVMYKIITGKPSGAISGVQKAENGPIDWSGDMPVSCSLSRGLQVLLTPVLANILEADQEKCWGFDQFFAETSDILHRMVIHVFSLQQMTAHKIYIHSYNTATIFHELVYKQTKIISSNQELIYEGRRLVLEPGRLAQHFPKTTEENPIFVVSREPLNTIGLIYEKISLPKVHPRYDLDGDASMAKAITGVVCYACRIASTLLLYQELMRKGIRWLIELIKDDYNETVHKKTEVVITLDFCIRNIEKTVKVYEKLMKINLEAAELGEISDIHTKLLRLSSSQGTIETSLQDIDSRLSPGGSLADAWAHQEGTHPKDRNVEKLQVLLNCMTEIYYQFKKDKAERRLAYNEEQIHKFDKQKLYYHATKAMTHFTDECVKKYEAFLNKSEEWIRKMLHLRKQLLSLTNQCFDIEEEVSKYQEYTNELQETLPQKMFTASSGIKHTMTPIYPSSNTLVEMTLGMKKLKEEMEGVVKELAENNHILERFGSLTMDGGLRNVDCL

[2] = target: T2, TGF-beta receptor type-1 (Homo sapiens) (UniProt P36897); conditions: at 1 µM
T2 sequence (whole entry): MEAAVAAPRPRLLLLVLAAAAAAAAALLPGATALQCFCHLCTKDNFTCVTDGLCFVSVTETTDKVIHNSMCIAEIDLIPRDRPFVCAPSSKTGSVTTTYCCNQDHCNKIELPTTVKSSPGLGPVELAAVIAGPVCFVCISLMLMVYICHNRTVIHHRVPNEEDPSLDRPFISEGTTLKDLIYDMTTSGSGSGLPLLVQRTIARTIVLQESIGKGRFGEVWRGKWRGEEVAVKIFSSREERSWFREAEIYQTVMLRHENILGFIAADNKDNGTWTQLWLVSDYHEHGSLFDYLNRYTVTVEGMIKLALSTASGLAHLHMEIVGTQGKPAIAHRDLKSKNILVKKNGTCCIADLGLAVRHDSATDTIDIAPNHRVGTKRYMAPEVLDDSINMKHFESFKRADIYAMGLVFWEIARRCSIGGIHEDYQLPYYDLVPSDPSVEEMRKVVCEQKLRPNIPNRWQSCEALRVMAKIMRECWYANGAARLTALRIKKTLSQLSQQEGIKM

[3] = target: T2, TGF-beta receptor type-1 (Homo sapiens); conditions: at 10 µM
[4] = target: Insulin-like growth factor 1 receptor (Homo sapiens) (UniProt P08069); conditions: at 1 µM
[5] = target: Insulin-like growth factor 1 receptor (Homo sapiens) (UniProt P08069); conditions: at 10 µM
[6] = target: T3, Inhibitor of nuclear factor kappa-B kinase subunit alpha (Homo sapiens) (UniProt O15111); conditions: at 1 µM
T3 sequence (whole entry): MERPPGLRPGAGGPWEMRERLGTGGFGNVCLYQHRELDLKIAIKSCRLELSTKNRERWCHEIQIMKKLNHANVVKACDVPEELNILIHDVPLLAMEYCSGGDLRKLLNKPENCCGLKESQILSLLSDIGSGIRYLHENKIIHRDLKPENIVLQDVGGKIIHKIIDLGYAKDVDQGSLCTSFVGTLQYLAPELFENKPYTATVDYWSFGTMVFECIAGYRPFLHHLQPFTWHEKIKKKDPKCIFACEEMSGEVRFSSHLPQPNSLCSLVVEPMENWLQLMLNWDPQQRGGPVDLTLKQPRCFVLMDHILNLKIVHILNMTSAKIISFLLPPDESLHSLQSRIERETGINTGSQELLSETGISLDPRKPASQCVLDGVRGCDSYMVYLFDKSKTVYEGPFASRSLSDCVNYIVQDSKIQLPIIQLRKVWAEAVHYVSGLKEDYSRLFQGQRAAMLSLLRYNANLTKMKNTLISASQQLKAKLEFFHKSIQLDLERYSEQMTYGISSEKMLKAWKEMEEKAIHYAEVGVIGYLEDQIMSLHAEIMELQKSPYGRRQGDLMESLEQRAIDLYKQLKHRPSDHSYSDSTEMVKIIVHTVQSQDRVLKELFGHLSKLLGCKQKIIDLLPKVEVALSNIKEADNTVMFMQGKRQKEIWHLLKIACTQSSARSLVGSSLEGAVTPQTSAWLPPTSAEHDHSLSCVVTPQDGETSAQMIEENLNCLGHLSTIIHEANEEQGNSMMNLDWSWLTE

[7] = target: T3, Inhibitor of nuclear factor kappa-B kinase subunit alpha (Homo sapiens); conditions: at 10 µM
[8] = target: T4, Inhibitor of nuclear factor kappa-B kinase subunit beta (Homo sapiens) (UniProt O14920); conditions: at 1 µM
T4 sequence (whole entry): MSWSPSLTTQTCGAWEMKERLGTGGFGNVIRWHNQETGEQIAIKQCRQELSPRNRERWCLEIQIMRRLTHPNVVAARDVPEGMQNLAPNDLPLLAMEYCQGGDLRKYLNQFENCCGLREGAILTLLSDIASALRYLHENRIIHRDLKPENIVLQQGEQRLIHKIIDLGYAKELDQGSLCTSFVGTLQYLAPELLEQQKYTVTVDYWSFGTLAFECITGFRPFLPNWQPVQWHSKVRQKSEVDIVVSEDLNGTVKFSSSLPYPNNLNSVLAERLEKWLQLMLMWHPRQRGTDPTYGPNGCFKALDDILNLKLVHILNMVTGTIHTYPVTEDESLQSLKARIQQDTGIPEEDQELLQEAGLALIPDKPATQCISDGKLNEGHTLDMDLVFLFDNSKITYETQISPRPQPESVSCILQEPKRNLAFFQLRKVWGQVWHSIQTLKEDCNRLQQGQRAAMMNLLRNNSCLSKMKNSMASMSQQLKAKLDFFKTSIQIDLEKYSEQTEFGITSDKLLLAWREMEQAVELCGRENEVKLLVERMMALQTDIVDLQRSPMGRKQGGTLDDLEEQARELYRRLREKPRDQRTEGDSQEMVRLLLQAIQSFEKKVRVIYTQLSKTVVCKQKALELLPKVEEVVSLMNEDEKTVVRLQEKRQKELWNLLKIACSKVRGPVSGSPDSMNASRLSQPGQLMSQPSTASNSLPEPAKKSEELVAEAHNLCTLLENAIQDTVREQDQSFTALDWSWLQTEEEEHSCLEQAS

[9] = target: T4, Inhibitor of nuclear factor kappa-B kinase subunit beta (Homo sapiens); conditions: at 10 µM
[10] = target: Insulin receptor (Homo sapiens) (UniProt P06213); conditions: at 1 µM
Sequence of Insulin receptor (Homo sapiens) (P06213 28-758 limits assumed): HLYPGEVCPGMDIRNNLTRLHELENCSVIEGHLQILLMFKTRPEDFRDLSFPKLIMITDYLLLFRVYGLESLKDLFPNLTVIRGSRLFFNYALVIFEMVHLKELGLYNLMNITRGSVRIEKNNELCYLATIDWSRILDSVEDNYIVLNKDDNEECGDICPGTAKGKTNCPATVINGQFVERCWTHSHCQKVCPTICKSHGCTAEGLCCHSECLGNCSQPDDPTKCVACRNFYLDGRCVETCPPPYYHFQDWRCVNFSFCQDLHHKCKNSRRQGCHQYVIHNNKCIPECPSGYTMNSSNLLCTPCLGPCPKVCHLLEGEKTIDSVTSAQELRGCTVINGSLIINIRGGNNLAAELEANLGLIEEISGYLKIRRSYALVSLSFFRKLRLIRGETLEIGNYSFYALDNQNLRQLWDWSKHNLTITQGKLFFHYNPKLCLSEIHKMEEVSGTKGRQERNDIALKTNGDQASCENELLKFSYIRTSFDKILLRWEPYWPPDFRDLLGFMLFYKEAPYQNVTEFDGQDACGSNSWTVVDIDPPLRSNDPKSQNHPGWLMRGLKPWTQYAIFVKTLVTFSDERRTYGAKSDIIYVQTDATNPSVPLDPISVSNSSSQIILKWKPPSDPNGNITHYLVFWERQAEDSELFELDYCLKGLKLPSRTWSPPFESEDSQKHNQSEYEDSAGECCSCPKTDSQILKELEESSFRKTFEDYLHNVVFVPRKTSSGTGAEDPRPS
Sequence of Insulin receptor (Homo sapiens) (P06213 763-1382 limits assumed): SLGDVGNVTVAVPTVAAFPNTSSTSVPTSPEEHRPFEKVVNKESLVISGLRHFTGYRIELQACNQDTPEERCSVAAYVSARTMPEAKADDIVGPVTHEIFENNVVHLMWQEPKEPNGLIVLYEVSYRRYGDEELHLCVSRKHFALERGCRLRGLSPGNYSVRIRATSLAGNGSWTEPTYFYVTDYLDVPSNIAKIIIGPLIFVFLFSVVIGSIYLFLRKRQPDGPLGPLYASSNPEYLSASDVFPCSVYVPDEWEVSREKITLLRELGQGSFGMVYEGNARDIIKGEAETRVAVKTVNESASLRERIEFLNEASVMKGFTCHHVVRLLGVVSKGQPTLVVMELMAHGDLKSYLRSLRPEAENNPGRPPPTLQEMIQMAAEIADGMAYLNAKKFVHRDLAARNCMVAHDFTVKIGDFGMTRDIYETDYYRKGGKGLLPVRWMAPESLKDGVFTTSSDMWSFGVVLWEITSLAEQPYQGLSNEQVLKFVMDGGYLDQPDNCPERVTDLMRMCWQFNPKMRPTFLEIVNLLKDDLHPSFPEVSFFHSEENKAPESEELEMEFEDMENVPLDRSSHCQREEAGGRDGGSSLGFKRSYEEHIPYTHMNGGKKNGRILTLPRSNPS

Sequence of Insulin-like growth factor 1 receptor (Homo sapiens) (P08069 31-736 limits assumed): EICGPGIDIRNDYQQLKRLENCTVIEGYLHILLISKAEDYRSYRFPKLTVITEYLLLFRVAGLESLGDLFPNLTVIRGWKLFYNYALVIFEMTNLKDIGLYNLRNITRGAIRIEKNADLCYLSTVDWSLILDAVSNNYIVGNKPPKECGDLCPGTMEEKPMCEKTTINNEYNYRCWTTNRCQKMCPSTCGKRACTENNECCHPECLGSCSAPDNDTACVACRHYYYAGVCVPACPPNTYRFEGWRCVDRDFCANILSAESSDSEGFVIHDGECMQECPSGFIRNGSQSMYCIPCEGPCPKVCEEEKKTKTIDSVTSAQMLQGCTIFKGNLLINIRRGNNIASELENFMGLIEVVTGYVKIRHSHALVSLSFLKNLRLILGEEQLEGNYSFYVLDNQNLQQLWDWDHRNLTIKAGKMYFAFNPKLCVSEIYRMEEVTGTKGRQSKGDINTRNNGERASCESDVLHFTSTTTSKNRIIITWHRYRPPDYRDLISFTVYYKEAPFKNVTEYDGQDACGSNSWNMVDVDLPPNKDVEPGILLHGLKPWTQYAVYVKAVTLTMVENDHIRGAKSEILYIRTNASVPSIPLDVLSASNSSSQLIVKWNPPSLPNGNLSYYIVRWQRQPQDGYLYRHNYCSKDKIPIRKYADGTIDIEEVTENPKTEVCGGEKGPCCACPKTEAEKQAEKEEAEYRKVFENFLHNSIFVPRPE
Sequence of Insulin-like growth factor 1 receptor (Homo sapiens) (P08069 741-1367 limits assumed): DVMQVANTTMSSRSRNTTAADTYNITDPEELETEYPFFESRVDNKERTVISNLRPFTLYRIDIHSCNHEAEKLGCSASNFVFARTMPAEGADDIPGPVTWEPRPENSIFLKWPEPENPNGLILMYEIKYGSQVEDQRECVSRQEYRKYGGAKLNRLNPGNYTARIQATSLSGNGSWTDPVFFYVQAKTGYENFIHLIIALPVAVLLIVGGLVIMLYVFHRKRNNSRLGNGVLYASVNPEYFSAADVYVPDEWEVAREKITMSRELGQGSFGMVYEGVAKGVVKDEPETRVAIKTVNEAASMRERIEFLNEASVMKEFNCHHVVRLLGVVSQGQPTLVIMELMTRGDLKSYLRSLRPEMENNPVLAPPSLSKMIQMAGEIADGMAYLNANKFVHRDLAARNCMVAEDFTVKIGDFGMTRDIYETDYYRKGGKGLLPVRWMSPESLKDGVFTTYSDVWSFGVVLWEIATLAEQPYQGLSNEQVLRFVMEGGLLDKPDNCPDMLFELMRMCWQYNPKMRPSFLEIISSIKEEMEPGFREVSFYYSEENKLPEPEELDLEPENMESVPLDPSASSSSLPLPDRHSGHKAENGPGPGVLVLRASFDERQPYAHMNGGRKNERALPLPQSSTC

**Q.** Which residual activity [1] does the source give for `COc1ccc(CNc2nc(N(CCO)CCO)nc3c2ncn3C(C)C)cc1` here?
**A.** 55%

**Q.** What about the residual activity [2] of the same molecule?
**A.** 88%

**Q.** What about the residual activity [3] of the same molecule?
**A.** 74%

**Q.** And the residual activity [4]?
**A.** 94%

**Q.** What about the residual activity [5] of the same molecule?
**A.** 88%

**Q.** What about the residual activity [6] of the same molecule?
**A.** 101%

**Q.** What about the residual activity [7] of the same molecule?
**A.** 102%

**Q.** What about the residual activity [8] of the same molecule?
**A.** 112%

**Q.** And the residual activity [9]?
**A.** 99%

**Q.** What about the residual activity [10] of the same molecule?
**A.** 99%
